# In PubChem BioAssay (NCI):
# This is part of a sample that, as a whole, favours compounds with a hit. Of some 83,000 tested, about 20% had one in any assay.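 How to read the values: 0–100, growth inhibition (40 = 60% inhibited); 0, no net growth; -100 to 0, cell death (-40 = 40% of starting cells died; -100 = all dead).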 Unmarked numbers belong to inactive results. Activity calls are given as the source filed them. Rule for the calls: active = growth percent below 10; inactive = the rest.
# Tested on: HCT-116 colon
# Assay: NCI-60 one-dose screen, 48 h (100 = growth as untreated, 0 = no growth, -100 = all killed)
# Conditions: 10 µM unless noted
row,SMILES,growth
1,Cc1nn(-c2ccccc2)c(-n2ccnc2)c1/C=N/Nc1nc(-c2ccc(F)cc2)cs1,67.8%
2,O=C(Nc1ccc(Br)cc1F)c1cc(Br)ccc1O,5.39% (active)
3,O=C(/C=C/c1sc(Cl)nc1Cl)c1ccccc1,34%
4,CCCCCCCCCCCCCCCCCC1OCC(COC(=O)O[C@]2(CC)C(=O)OCc3c2cc2n(c3=O)Cc3cc4ccccc4nc3-2)O1 (stereo partly drawn),66.8%
5,COc1cc2cc(Oc3ccc(NC(=O)Nc4ccc(F)c(C(F)(F)F)c4)cc3)c(C)nc2cc1OCCN1CCOCC1,9.66% (active)
6,CCOC(=O)c1nc(Nc2ccc(C(C)=O)cc2)sc1C,99.8%
7,COc1ccc(C2CC(c3ccc(Nc4nc(Nc5ccc(F)cc5)nc(Nc5ccc(Cl)cc5)n4)cc3)=NN2C(C)=O)cc1 (stereo not drawn),94.6%
8,CCN(CC)CCNc1nc2ccccc2c2c(=O)c3cc(Cl)ccc3sc12,20.5%
9,Cc1ccc(C2CC(c3ccc(Nc4ccnc5cc(Cl)ccc45)cc3)=NN2C=O)cc1 (stereo not drawn),57.6%
10,N/C(=N\c1nc2ccccc2s1)NC(=O)Nc1cccc2ccccc12,0.264% (active)
11,O=C(Cc1ccc(F)c(Cl)c1)Nc1cc(C2(C(F)(F)F)CC2)nn1Cc1ccccc1,60.4%
12,O=C1CCC(C(=O)NCCNCCNC(=O)C2CCC(=O)N2)N1 (stereo not drawn),87.8%
13,C=CCNc1ccc2c3c(cccc13)C(=O)N(N1C(=O)c3cccc4cccc(c34)C1=O)C2=O,99.6%
14,NCCCNc1nc2ccccc2c2c(=O)c3cccc(F)c3sc12,-72.5% (active)
15,Cc1ccc2sc3c(NCCN)nc4ccccc4c3c(=O)c2c1,7.89% (active)
16,CCCCN(C)N=Nc1ccc(C(N)=O)cc1,107%
17,O=C(N/N=C/[C@@H](O)[C@H](O)[C@H](O)CO)c1ccc(NC(=O)c2cccnc2)cc1,103%
18,CC(=O)CC(c1cccs1)c1c(-c2ccccc2)[nH]c2ccccc12 (stereo not drawn),89.9%
19,Cc1oc2nc[nH]c(=O)c2c1C(=O)/C=C/c1ccc(Br)cc1,-11.6% (active)

row,SMILES,growth
1,C=C1C(=O)O[C@H]2[C@H]1CC/C(COC(=O)CSCC(=O)OC/C1=C/CC[C@@]3(C)O[C@H]3[C@H]3OC(=O)C(=C)[C@@H]3CC1)=C\CC[C@@]1(C)O[C@@H]21,-46.6% (active)
2,N#Cc1c(-c2ccc(Cl)cc2)nc(NCCO)[nH]c1=O,104%
3,Cc1cc(-c2cc(C)c(N)cc2C)c(C)cc1N,78.8%
4,CCCCCCCCCCCCCCCCCCOc1ccccc1CC(=O)OCC[N+](CC)(CC)CC,19.8%
5,FC(F)(F)c1cc(Nc2ccc3c(OCCCN4CCOCC4)cccc3n2)ccc1Cl,10.8%
6,COc1cc2cc(Oc3ccc(NC(=O)Nc4cccc(C(F)(F)F)c4)cc3)c(C)nc2cc1OCCN1CCOCC1,17.4%
7,Cc1nc(NC(=O)COc2ccc(/C=C3\Cc4ccc(Cl)cc4C3=O)cc2)sc1C,109%
8,CCc1nnc(NC(=O)c2nnn(-c3ccccc3)c2-c2ccco2)s1,64.2%
9,COc1cc(C(=O)c2cc(C)c3[nH]c4ccc(C)cc4c3c2C)cc(OC)c1OC,5.32% (active)
10,O=c1c2cc(F)ccc2sc2c(NCCN3CCOCC3)nc3ccccc3c12,46.9%
11,CC(=O)OC[C@H]1OC(Sc2sc(C(=O)c3ccc(Br)cc3)c(N)c2-c2nc3ccccc3s2)[C@H](OC(C)=O)[C@@H](OC(C)=O)[C@H]1OC(C)=O (stereo partly drawn),91.3%
12,C[N+]1=C(/C=C/c2ccc(O)c3ncccc23)C(C)(C)c2ccccc21,10.4%
13,CC(C)c1cc(C(C)C)c(S(=O)(=O)Oc2ccc(NC(=O)c3ccc(Cl)cc3)cc2)c(C(C)C)c1,8.78% (active)
14,CCOc1c(B(O)O)cccc1-c1nc2ccc3[nH]ncc3c2c2c1CCCC2,34.8%
15,CC1=C([Se]CC(OC(=O)[C@@H](CSSC(C)(C)C)NC(=O)OC(C)(C)C)C(=O)NC(C)(C)C)C(=O)c2ccccc2C1=O (stereo partly drawn),-73.8% (active)
16,CNC(=O)c1[nH]cc(-c2ccccc2)c1-c1cc(OC)c2c(c1OC)OCO2,99.5%
17,C=C(C)C1CCC2(C)OC2C1 (stereo not drawn),109%
18,CSc1ncccc1C(=O)OCC(=O)Nc1oc(C)c2c(C)n[nH]c(=O)c12,109%
19,Oc1ccc(CCl)c2cccnc12,15.4%
